Reference: the supplement of paper PMC7380943
Where a name gives a salt, the structure may show the parent alone.

Test system: CLZ3 (HCA2 human fibroblast dual HR-NHEJ reporter)
Assay: NHEJ repair efficiency (GFP+ cells) relative to control (log10 fold); higher = more non-homologous end joining
Conditions: 5 µM; doxycycline 0.5 ug/mL
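Further: compound given one day ahead of doxycycline, which switches on I-SceI endonuclease to cut the chromosomally integrated reporter and create DSBs.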

Compound	NHEJ repair efficiency (log10)
C[C@@H]1CC[C@H]2[C@@H](C)C(=O)O[C@@H]3O[C@@]4(C)CC[C@@H]1[C@]32OO4 [Artemisinin]	0.1
O=c1cccc2n1CC1CC2CN2CCCCC12 (stereo not drawn) [Thermopsine]	0.0072
COC1=C[C@@H]2[C@@H]3Cc4ccc(OC)c(O)c4[C@]2(CCN3C)CC1=O [Sinomenine]	0.154
CCN1C[C@]2(COC)CC[C@H](O)C34C1C([C@H](OC)[C@@H]32)[C@]1(O)[C@@H]2[C@H]4CC([C@@H](OC)[C@@H]1O)[C@@H]2O [Fuziline]	0.0177
CC1(C)[C@H]2O[C@H]2[C@H]2[C@](C)(O)[C@@H]3CCC4[C@H](O)[C@@]3(C[C@@H](O)[C@@]21O)C[C@@]4(C)O [Rhodojaponin Iii]	0.0171
COc1c(C)c(O)cc2[o+]c(-c3ccccc3)ccc12.[O-][Cl+3]([O-])([O-])[O-] [Dracorhodin perochlorate]	0.134
CN[C@@H](C)[C@H](O)c1ccccc1 [Ephedrine hydrochloride]	0.0488
C[C@H]1CC[C@H]2[C@H](C)[C@@H]3CC[C@@H]4[C@@H](C[C@H]5[C@H]4C[C@@H](O)[C@H]4C[C@@H](O)CC[C@@]45C)[C@@H]3CN2C1 [Hupehenine]	0.00613
C[C@@]12C[C@@H](c3ccoc3)OC(=O)[C@@H]1CC[C@]1(C)[C@H]2[C@@H]2C=C[C@@]1(O)C(=O)O2 [Columbin]	-0.00145
O=C1C=CC[C@@H]2[C@H]3CCCN4CCC[C@@H](CN12)[C@@H]34 [Sophocarpine]	-0.0254
O=C(/C=C/c1ccccc1)OC[C@H]1O[C@@H](O[C@@H]2OC=C[C@H]3[C@H](O)[C@@H]4O[C@]4(CO)[C@@H]23)[C@H](O)[C@@H](O)[C@@H]1O [Picroside I]	-0.0564
C/C=C/C#CC#C/C=C/c1ccco1 [Atractylodin]	0.014
C[C@H]1CCC2N(C1)C[C@H]1C3CC4[C@@H](CC(=O)C5C[C@@H](O)CC[C@@]54C)C3CCC1[C@]2(C)O (stereo partly drawn) [Peiminine]	-0.0507
CCN1C[C@]2(COC)CC[C@H](O)[C@]34C1[C@H]([C@H](OC)[C@H]23)[C@@]1(O)C[C@H](OC)[C@H]2C[C@@H]4[C@@H]1[C@H]2O [Neoline]	-0.0435
CCN1C[C@]2(COC)[C@H](O)C[C@H](OC)[C@@]34[C@@H]5C[C@@]6(O)[C@H](OC(=O)c7ccccc7)[C@@H]5[C@@](OC(C)=O)([C@@H]([C@H](OC)[C@H]23)[C@@H]14)[C@@H](O)[C@@H]6OC [Aconitine]	-0.148
CCN1C[C@]2(COC)CC[C@H](OC)[C@]34C1[C@H]([C@H](OC)[C@H]23)[C@@]1(O)C[C@H](OC)[C@H]2C[C@@H]4[C@@H]1[C@H]2O [Chasmanine]	0.0232
CCC(C)C(=O)O[C@@H]1[C@@H](OC(C)=O)[C@]2(C)[C@H](C(C)=O)CC[C@@]23O[C@]32CC[C@H]3C[C@@H](O[C@H]4C[C@@H](OC)[C@H](O[C@@H]5O[C@H](C)[C@@H](O)[C@@H](OC)[C@H]5O)[C@@H](C)O4)CC[C@]3(C)[C@@H]12 (stereo partly drawn) [Tenacissoside H]	-0.0163
CCN1C[C@]2(COC)[C@H](O)C[C@H](OC)[C@@]34[C@@H]5C[C@@]6(O)[C@H](OC(=O)c7ccccc7)[C@@H]5[C@@](O)([C@@H]([C@H](OC)[C@H]23)[C@@H]14)[C@@H](O)[C@@H]6OC [Benzoylaconine]	-0.0909
O=C(O)[C@@H]1[C@H](C(=O)O)[C@H]2CC[C@@H]1O2 [Endothall Disodium Salt]	0.13
CN(C)Cc1c[nH]c2ccccc12 [Gramine]	0.014
COC[C@]12CN(C)[C@@H]3[C@@H]4[C@H](OC)[C@H]1[C@@]3([C@@H](OC)C[C@H]2O)[C@@H]1C[C@@]2(O)[C@H](OC(=O)c3ccccc3)[C@@H]1[C@]4(OC(C)=O)[C@@H](O)[C@@H]2OC [Mesaconitine]	-0.0215
COc1cc2c(cc1O)C[C@@H]1NCCc3cc(OC)c(O)c-2c31 [Norisoboldine]	-0.132
CCN1C[C@@]2(COC)[C@H]3[C@@H](OC)[C@H]4C1[C@]3([C@@H](OC)C[C@H]2OC(C)=O)[C@@H]1C[C@@]2(O)[C@H](OC(=O)c3ccccc3)[C@@H]1[C@]4(OC(C)=O)[C@@H](O)[C@@H]2OC [Acetylaconitine]	-0.0797
